Source: PubChem BioAssay (National Center for Advancing Translational Sciences (NCATS))
Sm TGR inh: inhibitors of Schistosoma mansoni thioredoxin glutathione reductase | Q962Y6 | purified TGR, DTNB reduction, TNB absorbance 405 nm | Potency, µM (titrated, usually from 114 µM), for inactives: top-dose activity change, negative = inhibition, most hits filed as inhibitors | 360,000 compounds, 3% hits | AID 485364; further: potency means the concentration at half of the fitted maximal effect; on the % scale 0 is the no-effect control and ±100 the full control effect; nearly all actives have a fitted effect of over 60% in size
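TGR 20 nM + NADPH 100 uM (dispensed conc.), cpd preinc 15 min RT; start with NADPH (500 uM addition) then DTNB (15 mM addition). Kinetic TNB absorbance, 405 nm filter. Four-parameter Hill fit across titration.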
NS1 function inh: blocks influenza NS1 protein function; Potency, µM (highest dose often 46.1 µM), for the others: top-dose activity, positive = more growth; 270,000 compounds, 0.4% hits; AID 2326; calls by dose curve; further: potency means the concentration at half of the fitted maximal effect; actives are rising curves; nearly all actives have a fitted effect of over 50% in size
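S. cerevisiae expressing influenza A NS1, grown in glucose, washed, then diluted 1:100 into pH 6.0 -URA galactose medium with 23 nl compound. Growth recovery read as OD600; NS1-free strain serves as control.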
Shiga inhibitor: inhibitors of Shiga toxin in Vero cells. inhibition, % at 38.7 µM. 290,000 compounds, 9.2% hits. Vero cells, Shiga toxin protein synthesis inhibition reporter. AID 2315; in the data active means inhibition mostly above about 28%, no sharp cut-off; inactive means mostly below about 43%; further: 0% is about no effect
Pf growth 48h: P. falciparum growth inhibition at 48 hours (one generation); P. falciparum luciferase growth in erythrocytes, 48 h; Potency, µM (titrated, usually from 28.7 µM), inactives show top-dose activity change, negative = inhibition, usual class: inhibitors; 310,000 compounds, 5.9% hits; further: potency means the concentration at half of the fitted maximal effect; on the % scale 0 is the no-effect control and ±100 the full control effect
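Read-out is firefly luciferase luminescence from an integrated reporter in P. falciparum, so falling signal marks reduced parasite growth. Infected erythrocytes were at 2% hematocrit and 0.1% parasitemia (final) in Albumax-supplemented RPMI 1640.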
Pf growth 96h: inhibits malaria parasite growth, 96 h | 320,000 compounds, 6.9% hits | AID 504834 | Potency, µM (highest dose often 28.7 µM), without a hit: top-dose activity change, negative = inhibition, actives largely listed as inhibitors | P. falciparum luciferase reporter growth, 96 h; further: potency means the concentration at half of the fitted maximal effect; on the % scale 0 is the no-effect control and ±100 the full control effect
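96 h incubation, 37 C, 5% CO2, of luciferase-reporter P. falciparum-infected RBCs (2% hematocrit, 0.05% parasitemia final) with test compounds; endpoint luminescence.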
CHX counter: counter-screen for Shiga toxin inhibitors: cycloheximide protein synthesis inhibition; cell reporter, cycloheximide protein synthesis inhibition counterscreen; max response, %; 300,000 compounds, 12% hits; AID 2314; in the data active means max response mostly above about 13%, no sharp cut-off; inactive means mostly below about 14%; further: read at 38.3 µM for the half of the compounds with a filed dose; 0% is about no effect
* = called active by the depositor; ? = inconclusive; · = not tested or not shown; [ ] = remark or other dose. Shown are actives, neighbours in structure and some others; about 21% of the full set was active somewhere. Unless noted, the call rests on the fitted dose curve; in most records, active means well fitted curve in the direction sought with a large enough effect; inconclusive means small, poorly fitted or top-dose-only effect, or another doubt; inactive means no such curve, though single readings can be large; an effect the other way counts as inactive or inconclusive.

SMILES	Sm TGR inh	NS1 function inh	Shiga inhibitor	Pf growth 48h	Pf growth 96h	CHX counter
Nc1ncccc1OCc1ccc(Cl)c(Cl)c1	14.4%	-30.8%	56.0*	104.8%	179.7%	47.1*
CCCC(=O)Nc1ccc(N2CCCCC2)cc1	-22.5%	-5.1%	110.5*	67.9%	·	25.1*
O=C(/C=C/c1cccc(F)c1)Nc1ccc(S(=O)(=O)Nc2ncccn2)cc1	6.6%	-0.3%	11.5	-18.8%	-23.2%	-1.5
CCOc1ccccc1CN1CCCC(CNC(=O)Cc2ccc(OC)cc2)C1 (stereo unspecified)	8.8%	-7.3%	·	?	?	3.9
CNC(=O)N(C1=NCCCCC1)c1ccc(Br)cc1	-4.5%	3.0%	-11.7	?	?	-8.1
Cc1onc(-c2ccccc2Cl)c1C(=O)N1CCN=C1SCc1cccnc1	3.1%	-4.2%	-2.0	4.7%	2.08µM*	10.4
CC(C)(C)c1ccc(NC(=O)CC2(C(F)(F)F)OCCO2)cc1	-6.1%[11.4 µM]	-4.5%	33.2	·	-11.0%	32.1*
Cc1ccc(C(=O)Nc2cccc(NC(=O)c3cccs3)c2)c(C)c1	3.4%	-50.7%	21.3	?	11.7µM*	3.9
Cc1ccc(C)c(OCCC(=O)OCC(=O)NNC(=O)c2ccccc2)c1	-7.8%	·	·	?	-26.3%	·
CSc1ccc(NC(=O)NCCCN2CCC(Cc3ccccc3)CC2)cc1	-4.2%	-0.6%	-4.8	8.28µM*	?	-3.1
COc1ccc(C(=O)Nc2cc3c(oc2=O)CCCC3=O)cc1	-11.6%	0.8%	41.9	5.5%	47.8%	25.4*
CN(CCc1ccccc1)C(=O)c1cc(COc2cccc(C(F)(F)F)c2)on1	-14.7%	-36.7%	60.4*	58.4%	-5.6%	23.5*
CCOc1ccc(OCC(=O)Nc2ccc(N3CCCCC3)cc2)cc1	-36.9%	9.6%	4.2	0.0%	?	-2.5
CC(=O)c1ccc(Nc2cc(C)nc3ccccc23)cc1	10.8%	·	36.7	?	?	18.3*
CCN1CCN(CC(=O)Nc2ccc(OC(F)(F)F)cc2)CC1	0.0%	7.4%	-3.5	·	-18.1%	-4.5
Cc1cc(C(=O)N/N=C2\CCCC(C)C2)n[nH]1 (stereo unspecified)	0.0%	-3.4%	46.8	17.0%	·	55.3*
CC1(C)C2CCC(C2)C1(C)NC(=O)CNC1CCCCC1 (stereo unspecified)	3.7%	·	-12.4	?	14.2%	-0.4
COc1cc(/C=N/Nc2ccccn2)ccc1O	-17.0%	0.4%	73.7*	90.2%	27.5%	49.2*
Cc1ccc(S(=O)(=O)CCC(=O)Nc2nc3c(s2)CCCC3)cc1	-25.1%	4.6%	-21.9	0.0%	-23.8%	-2.8
COc1ccc(-c2cc3ccc(OCC(C)=O)cc3oc2=O)cc1	2.2%	-19.0%	126.7*	231.7%	230.4%	57.1*
COc1ccc(C2c3[nH]c4ccccc4c3C[C@H]3C(=O)N(CCCO)CC(=O)N23)cc1OC (stereo partly specified)	4.6%	-1.5%	-6.6	-18.2%	-10.6%	-3.8
Cc1ccc(C(=O)Nc2cccc(C(=O)O)c2)cc1S(=O)(=O)N1CCCCC1	23.6%	?	131.8*	46.8%	28.3%	86.7*
CS(=O)(=O)c1cccc(S(=O)(=O)N2CCN(c3ccccn3)CC2)c1	-14.5%	9.0%	2.2	-25.3%	-29.1%	0.7
O=C(CSc1ccc(-c2ccco2)nn1)NCc1ccc(F)cc1	35.5µM*	1.3%	-9.3	-9.1%	-9.1%	-1.0
CCn1c(=S)[nH]c2c(c1=O)C(C)(C)Cc1ccccc1-2	0.0%	?	-4.0	46.8%	26.8%	-5.8
SMILES	Sm TGR inh	NS1 function inh	Shiga inhibitor	Pf growth 48h	Pf growth 96h	CHX counter
CCC(C)c1ccc(NC(=S)NCCn2cc(Cl)cn2)cc1 (stereo unspecified)	-22.7%	-37.7%	13.8	9.28µM*	?	8.1
Cc1ccc(CNC(=O)CNS(=O)(=O)c2ccc(Br)s2)cc1	5.7%	14.0%	-13.6	33.0%	-1.7%	3.1
NCC(=O)N[C@H](CO)C(=O)O	·	7.9%	·	·	·	·
O=C(Nc1ccc(Cn2cccn2)cc1)c1ccc(COc2cccc(Br)c2)cc1	-2.8%	-2.4%	21.7	·	?	18.6*
Cc1ccc(S(=O)(=O)NCC(=O)OC(C)C(=O)Nc2ncc(Cl)cc2Cl)cc1 (stereo unspecified)	-3.9%	8.0%	-11.0	10.0%	0.0%	-2.2
O=C(c1cc2ccccc2o1)N(Cc1ccco1)Cc1cccs1	31.6µM*	·	·	?	-0.1%	·
Cc1ccc(SCC(=O)NC2CC2)cc1	-8.6%	4.0%	5.6	23.5%	71.3%	15.2
O=S(=O)(O)c1cc(OS(=O)(=O)c2ccccc2)cc2ccccc12	-0.4%	?	0.6	6.2%	0.0%	2.6
Cn1nc(/C=C/c2ccccc2)ccc1=O	57.2%	·	85.6*	153.4%	107.5%	28.3*
Cc1cc(Br)ccc1NC(=O)c1ccco1	6.6%	-22.4%	·	?	?	13.1
Cn1c(=O)[nH]c(=O)c2c1nc(N1CCOCC1)n2CCc1ccccc1	·	-0.9%	48.9	3.5%	9.6%	-7.3
CCOc1ccc(CCNC(=O)CS(=O)Cc2nc(-c3ccc(C)cc3)oc2C)cc1OCC (stereo unspecified)	-23.6%	10.8%	-1.3	-14.2%	-31.0%	0.2
COc1ccc2c(Sc3ccccc3)c(C(=O)N3CCC(C)CC3)[nH]c2c1	-4.7%	·	·	·	·	·
Cc1ccc(-c2nc(NCc3ccco3)n(S(C)(=O)=O)n2)cc1	1.8%	·	-8.0	19.6%	?	-1.8
O=C(N/N=C/c1cccnc1)c1ccccc1NS(=O)(=O)c1cccs1	3.0%	·	-10.7	-26.7%	?	4.2
CCc1ccccc1NS(=O)(=O)c1ccc2[nH]cc(C(=O)N(CC)Cc3ccccc3)c(=O)c2c1	2.9%	·	·	·	·	·
CCOc1cc(C(=O)Nc2cc(OC)cc(OC)c2)ccc1OCC(=O)N1CCOCC1	0.7%	·	·	?	?	·
O=C(/C=C/c1ccccc1)NC1CCSC1=O (stereo unspecified)	11.7%	-0.5%	70.0*	34.8%	10.4µM*	38.5*
C/C(=N\OC(=O)Nc1ccc(Cl)cc1)c1ccc(F)c(F)c1	1.5%	-75.8%	53.9*	·	25.9%	17.3*
COc1ccc(CCn2c(-c3ccc(Cl)cc3)n[nH]c2=S)cc1OC	7.6%	·	-8.6	-1.1%	0.0%	0.7
COc1cccc(N2CCN(C(=O)C3CCC(=O)N(C4CCCCCC4)C3)CC2)c1 (stereo unspecified)	-6.9%	22.0%	16.6	8.28µM*	?	12.4
COC(=O)c1ccccc1NC(=O)C1CCCC1	-3.6%	-5.1%	-28.4	1.2%	-3.9%	5.6
CCOC(=O)c1ccccc1NC(=O)Cn1nnc2sc3c(c2c1=O)CCCC3	-0.4%	·	·	·	·	·
Cn1c(CCNC(=O)c2ccco2)nc2cc(NC(=O)COc3ccc(Cl)cc3)ccc21	-0.4%	·	·	·	·	·
CC(C)NC(=O)C1(O)c2ccccc2NC(=O)N1c1ccc(Cl)c(Cl)c1 (stereo unspecified)	1.3%	-3.1%	-11.4	-9.9%	10.4µM*	-2.4
